Measured values: PubChem BioAssay (EPA / NIEHS)
Active and inactive are the calls of the source. Rule for the calls, unless noted: active = hit-call score of the fitted dose curve at least 0.9, where 1 is the maximum; inactive = score below 0.9.

Legend:
[1] = read-out: Protein phosphatase 2A (PPP2R4), PTPA (gene 5524); experiment: LTEA_HepaRG_PPP2R4: Life Technologies and Expression Analysis (LTEA) Assay for Protein phosphatase 2A (PPP2R4) using HepaRG (AID 2283522); settings: mRNA level, 48 h; actives raise or lower the signal
Method in brief: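 Expression was quantified by Fluidigm qRT-PCR normalised to three housekeeping genes after 48 h treatment. Human HepaRG cells received an 8-point series from 100 µM downward by half-logs, in duplicate with 0.5% DMSO vehicle and 1 mM phenobarbital as induction control.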

[2] = read-out: Phosphatase and tensin (PTEN), PTEN (gene 5728); experiment: LTEA_HepaRG_PTEN: Life Technologies and Expression Analysis (LTEA) Assay for Phosphatase and tensin (PTEN) using HepaRG (AID 2283523); settings: mRNA level, 48 h; actives raise or lower the signal
Method in brief: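 HepaRG, 48 h exposure, 8-pt half-log series from 100 uM top, 0.5% DMSO vehicle, duplicates. Readout: Fluidigm qRT-PCR of PTEN transcript; housekeeping normalization (ACTB, GAPDH, POLR2A). Gain or loss fitted relative to DMSO baseline.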

[3] = read-out: solute carrier (SLC22A1), SLC22A1 (gene 6580); experiment: LTEA_HepaRG_SLC22A1: Life Technologies and Expression Analysis (LTEA) Assay for solute carrier (SLC22A1) using HepaRG (AID 2283524); settings: mRNA level, 48 h; actives raise or lower the signal;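 for AC50: differentiated human HepaRG liver cells in serum-free induction medium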
Method in brief: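 qRT-PCR readout (TaqMan, Fluidigm arrays) of SLC22A1 transcript, normalized to three housekeeping genes; bidirectional curve fit relative to 0.5% DMSO vehicle. Differentiated human HepaRG cells, 48 h chemical exposure, top concentration 100 uM, half-log steps, eight points.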

[4] = read-out: Pyruvate Dehydrogenase Kinase 4 (PDK4), PDK4 (gene 5166); experiment: LTEA_HepaRG_PDK4: Life Technologies and Expression Analysis (LTEA) Assay for Pyruvate Dehydrogenase Kinase 4 (PDK4) using HepaRG (AID 2283525); settings: mRNA level, 48 h; actives raise or lower the signal
Method in brief: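 HepaRG (human liver line), 48 h chemical exposure, 8-pt half-log CRC top 100 uM, 0.5% DMSO vehicle, duplicates. Readout: TaqMan qRT-PCR of PDK4 mRNA, housekeeping-normalized; gain/loss fit relative to DMSO baseline.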

[5] = read-out: NAD(P)H dehydrogenase [quinone] 1 (NQO1), NQO1 (gene 1728); experiment: LTEA_HepaRG_NQO1: Life Technologies and Expression Analysis (LTEA) Assay for NAD(P)H dehydrogenase [quinone] 1 (NQO1) using HepaRG (AID 2283526); settings: mRNA level, 48 h; actives raise or lower the signal
Method in brief: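 NQO1 transcript induction or loss measured by TaqMan qRT-PCR, referenced to three housekeeping genes and fitted bidirectionally against 0.5% DMSO. HepaRG cultures exposed 48 h, duplicate, eight-point half-log series, top 100 uM.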

[6] = read-out: Nuclear factor erythroid 2-related factor 2 (Homo sapiens) (UniProt Q16236); experiment: LTEA_HepaRG_NFE2L2: Life Technologies and Expression Analysis (LTEA) Assay for Nuclear factor erythroid 2-related factor 2 (NFE2L2) Transcription Factor using HepaRG (AID 2283527); settings: mRNA level, 48 h; actives raise or lower the signal
Method in brief: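 HepaRG, 48 h dosing, 8-pt half-log series from 100 uM in 0.5% DMSO, duplicates. Read-out: NFE2L2 mRNA by qRT-PCR (ACTB/GAPDH/POLR2A normalization). Bidirectional curve fit vs DMSO baseline.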

[7] = read-out: succinate dehydrogenase complex iron sulfur subunit B (SDHB), SDHB (gene 6390); experiment: LTEA_HepaRG_SDHB: Life Technologies and Expression Analysis (LTEA) Assay for succinate dehydrogenase complex iron sulfur subunit B (SDHB) using HepaRG (AID 2283528); settings: mRNA level, 48 h; actives raise or lower the signal
Method in brief: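 SDHB transcript level read by TaqMan qRT-PCR, housekeeping-normalised (ACTB, GAPDH, POLR2A), after 48 h chemical treatment of plated HepaRG cells; eight concentrations top 100 uM, half-log steps, 0.5% DMSO, duplicates; fitted both directions against DMSO.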

[8] = read-out: Signal transducer and activator of transcription 3 (Homo sapiens) (UniProt P40763); experiment: LTEA_HepaRG_STAT3: Life Technologies and Expression Analysis (LTEA) Assay for Signal transducer and activator of transcription (STAT3) using HepaRG (AID 2283529); settings: mRNA level, 48 h; actives raise or lower the signal
Method in brief: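 HepaRG, 48 h exposure, 8-pt half-log series (top 100 uM), 0.5% DMSO vehicle, duplicates. Readout: STAT3 transcript by Fluidigm qRT-PCR, housekeeping-normalized; bidirectional fit vs DMSO baseline.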

[9] = read-out: solute carrier (SLCO1B1), SLCO1B1 (gene 10599); experiment: LTEA_HepaRG_SLCO1B1: Life Technologies and Expression Analysis (LTEA) Assay for solute carrier (SLCO1B1) using HepaRG (AID 2283530); settings: mRNA level, 48 h; actives raise or lower the signal
Method in brief: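 SLCO1B1 transcript levels were quantified by TaqMan qRT-PCR using three housekeeping genes for normalization. This followed 48 h chemical exposure (100 uM top, half-log, 8 points, 0.5% DMSO) of HepaRG liver cells, with gain or loss fitted relative to DMSO.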

[10] = read-out: sulfotransferase 2A1 (SULT2A1), SULT2A1 (gene 6822); experiment: LTEA_HepaRG_SULT2A1: Life Technologies and Expression Analysis (LTEA) Assay for sulfotransferase 2A1 (SULT2A1) using HepaRG (AID 2283531); settings: mRNA level, 48 h; actives raise or lower the signal
Method in brief: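 Expression change of SULT2A1, by qRT-PCR with three housekeeping-gene normalization, was scored bidirectionally versus DMSO. Cells: differentiated HepaRG, dosed in duplicate for 48 h across 8 points, highest 100 µM, half-log dilution, 0.5% DMSO.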

[11] = read-out: Transforming Growth Factor (TGFA), TGFA (gene 7039); experiment: LTEA_HepaRG_TGFA: Life Technologies and Expression Analysis (LTEA) Assay for Transforming Growth Factor (TGFA) using HepaRG (AID 2283532); settings: mRNA level, 48 h; actives raise or lower the signal
Method in brief: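 qRT-PCR read-out of TGFA transcript, normalized to three housekeeping genes, fitted bidirectionally against 0.5% DMSO baseline. Human HepaRG cultures received chemicals for 48 h at eight half-log concentrations, top 100 uM.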

[12] = read-out: Transforming Growth Factor (TGFB1), TGFB1 (gene 7040); experiment: LTEA_HepaRG_TGFB1: Life Technologies and Expression Analysis (LTEA) Assay for Transforming Growth Factor (TGFB1) Transporter using HepaRG (AID 2283533); settings: mRNA level, 48 h; actives raise or lower the signal
Method in brief: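 TGFB1 transcript measured by qRT-PCR with normalisation to three housekeeping genes (ACTB, GAPDH, POLR2A); human HepaRG line treated in duplicate for 48 hr with an 8-point series topping at 100 uM, 0.5% DMSO vehicle, bidirectionally fitted.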

TIMP1, TIMP1 (gene 7076) = experiment: LTEA_HepaRG_TIMP1: Life Technologies and Expression Analysis (LTEA) Assay for TIMP1 using HepaRG (AID 2283534); settings: mRNA level, 48 h; actives raise or lower the signal
Method in brief: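 Bidirectional change in TIMP1 transcript versus 0.5% DMSO, measured by TaqMan qRT-PCR with three housekeeping genes for normalization. HepaRG human liver cells dosed 48 h in duplicate, top concentration 100 uM with half-log dilutions.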

[13] = read-out: Tumor necrosis factor receptor 1 (TNFRSF1A), TNFRSF1A (gene 7132); experiment: LTEA_HepaRG_TNFRSF1A: Life Technologies and Expression Analysis (LTEA) Assay for Tumor necrosis factor receptor 1 (TNFRSF1A) using HepaRG (AID 2283535); settings: mRNA level, 48 h; actives raise or lower the signal
Method in brief: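 mRNA measured by qRT-PCR (TaqMan, Fluidigm arrays) against ACTB/GAPDH/POLR2A housekeepers after 48 h chemical exposure of HepaRG cells. Top concentration 100 uM, half-log 8-point series, duplicates; vehicle 0.5% DMSO, both fit directions.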

[14] = read-out: Thyroid Hormone Responsive (THRSP), THRSP (gene 7069); experiment: LTEA_HepaRG_THRSP: Life Technologies and Expression Analysis (LTEA) Assay for Thyroid Hormone Responsive (THRSP) using HepaRG (AID 2283536); settings: mRNA level, 48 h; actives raise or lower the signal
Method in brief: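 qRT-PCR read-out (Fluidigm TaqMan), housekeeping-normalized (ACTB/GAPDH/POLR2A). HepaRG, 48 h chemical exposure, 8-pt half-log series from 100 uM in 0.5% DMSO, duplicates. Bidirectional curve fit vs 0.5% DMSO baseline.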

[15] = read-out: Cellular tumor antigen p53 (Homo sapiens) (UniProt P04637); experiment: LTEA_HepaRG_TP53: Life Technologies and Expression Analysis (LTEA) Assay for Tumor Protein P53 (TP53) using HepaRG (AID 2283537); settings: mRNA level, 48 h; actives raise or lower the signal
Method in brief: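 TP53 transcript measured by qRT-PCR, normalized to three housekeeping genes, after 48 h treatment of human HepaRG cultures with chemicals from 100 uM downward in half-log steps (0.5% DMSO vehicle, serum-free induction medium). Up- or down-regulation fitted against DMSO.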

[16] = read-out: UDP glucuronosyltransferase (UGT1A1), UGT1A1 (gene 54658); experiment: LTEA_HepaRG_UGT1A1: Life Technologies and Expression Analysis (LTEA) Assay for UDP glucuronosyltransferase (UGT1A1) using HepaRG (AID 2283538); settings: mRNA level, 48 h; actives raise or lower the signal
Method in brief: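 UGT1A1 transcript level, measured by qRT-PCR with three housekeeping genes for normalization, after 48 h treatment of human HepaRG cells (0.5% DMSO, duplicates, up to 100 uM, half-log steps, 8 points). Curves fit both directions against DMSO baseline.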

[17] = read-out: X-box binding protein 1 (XBP1), XBP1 (gene 7494); experiment: LTEA_HepaRG_XBP1: Life Technologies and Expression Analysis (LTEA) Assay for X-box binding protein 1 (XBP1) using HepaRG (AID 2283540); settings: mRNA level, 48 h; actives raise or lower the signal
Method in brief: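 XBP1 transcript by qRT-PCR (housekeeping-normalized: ACTB, GAPDH, POLR2A) after 48 h chemical treatment of HepaRG cells, 8-point half-log series topping at 100 uM, vehicle 0.5% DMSO. Gain and loss of signal fitted relative to DMSO.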

[18] = LTEA_HepaRG_LDH_cytotoxicity: Cytotoxicity Assessment in the Life Technologies and Expression Analysis (LTEA) Assay (AID 2283563; active = hit-call score of the fitted dose curve at least 0.9, where 1 is the maximum)
Method in brief: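 LDH release into culture medium read after 48 h chemical treatment of HepaRG cells. Duplicate wells, eight-point half-log series topping at 100 uM, 0.5% DMSO vehicle and baseline.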

[19] = read-out: UDP glucuronosyltransferase (UGT1A6), UGT1A6 (gene 54578); experiment: LTEA_HepaRG_UGT1A6: Life Technologies and Expression Analysis (LTEA) Assay for UDP glucuronosyltransferase (UGT1A6) using HepaRG (AID 2283539); settings: mRNA level, 48 h; actives raise or lower the signal
Method in brief: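 Expression was quantified by TaqMan qRT-PCR on Fluidigm arrays with ACTB/GAPDH/POLR2A normalization and bidirectional fitting against 0.5% DMSO. HepaRG cells (~100,000/well) were treated in duplicate for 48 h at eight half-log concentrations up to 100 uM in serum-free induction medium.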

Measured: AC50

Cellular tumor antigen p53 (Homo sapiens), sequence (P04637 whole entry, looked up): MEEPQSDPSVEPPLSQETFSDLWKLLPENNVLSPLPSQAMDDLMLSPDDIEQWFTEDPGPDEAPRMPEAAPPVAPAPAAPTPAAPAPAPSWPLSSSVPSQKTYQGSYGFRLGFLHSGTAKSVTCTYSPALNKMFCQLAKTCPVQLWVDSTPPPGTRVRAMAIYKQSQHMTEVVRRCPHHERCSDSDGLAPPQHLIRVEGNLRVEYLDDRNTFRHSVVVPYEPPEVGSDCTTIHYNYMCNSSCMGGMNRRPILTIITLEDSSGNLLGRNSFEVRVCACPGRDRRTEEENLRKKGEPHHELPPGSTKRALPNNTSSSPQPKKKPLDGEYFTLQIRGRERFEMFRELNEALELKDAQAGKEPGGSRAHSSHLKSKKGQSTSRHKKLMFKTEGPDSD
Nuclear factor erythroid 2-related factor 2 (Homo sapiens), sequence (Q16236 whole entry, looked up): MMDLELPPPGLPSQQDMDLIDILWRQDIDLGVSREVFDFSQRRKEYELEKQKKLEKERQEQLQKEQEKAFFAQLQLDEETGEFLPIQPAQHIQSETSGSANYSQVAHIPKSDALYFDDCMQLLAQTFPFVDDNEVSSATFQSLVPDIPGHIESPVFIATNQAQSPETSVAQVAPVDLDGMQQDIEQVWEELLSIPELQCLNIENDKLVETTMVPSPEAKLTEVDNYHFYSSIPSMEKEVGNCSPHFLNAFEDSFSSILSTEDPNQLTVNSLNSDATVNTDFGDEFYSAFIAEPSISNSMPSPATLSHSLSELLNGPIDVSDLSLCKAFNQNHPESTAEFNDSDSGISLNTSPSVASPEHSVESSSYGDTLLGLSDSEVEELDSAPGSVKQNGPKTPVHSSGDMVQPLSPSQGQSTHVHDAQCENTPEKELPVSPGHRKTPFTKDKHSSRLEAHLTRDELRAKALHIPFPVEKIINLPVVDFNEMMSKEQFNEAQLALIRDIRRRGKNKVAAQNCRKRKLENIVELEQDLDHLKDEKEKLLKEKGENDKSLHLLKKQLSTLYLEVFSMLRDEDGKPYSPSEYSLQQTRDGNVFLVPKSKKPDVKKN
Signal transducer and activator of transcription 3 (Homo sapiens), sequence (P40763 whole entry, looked up): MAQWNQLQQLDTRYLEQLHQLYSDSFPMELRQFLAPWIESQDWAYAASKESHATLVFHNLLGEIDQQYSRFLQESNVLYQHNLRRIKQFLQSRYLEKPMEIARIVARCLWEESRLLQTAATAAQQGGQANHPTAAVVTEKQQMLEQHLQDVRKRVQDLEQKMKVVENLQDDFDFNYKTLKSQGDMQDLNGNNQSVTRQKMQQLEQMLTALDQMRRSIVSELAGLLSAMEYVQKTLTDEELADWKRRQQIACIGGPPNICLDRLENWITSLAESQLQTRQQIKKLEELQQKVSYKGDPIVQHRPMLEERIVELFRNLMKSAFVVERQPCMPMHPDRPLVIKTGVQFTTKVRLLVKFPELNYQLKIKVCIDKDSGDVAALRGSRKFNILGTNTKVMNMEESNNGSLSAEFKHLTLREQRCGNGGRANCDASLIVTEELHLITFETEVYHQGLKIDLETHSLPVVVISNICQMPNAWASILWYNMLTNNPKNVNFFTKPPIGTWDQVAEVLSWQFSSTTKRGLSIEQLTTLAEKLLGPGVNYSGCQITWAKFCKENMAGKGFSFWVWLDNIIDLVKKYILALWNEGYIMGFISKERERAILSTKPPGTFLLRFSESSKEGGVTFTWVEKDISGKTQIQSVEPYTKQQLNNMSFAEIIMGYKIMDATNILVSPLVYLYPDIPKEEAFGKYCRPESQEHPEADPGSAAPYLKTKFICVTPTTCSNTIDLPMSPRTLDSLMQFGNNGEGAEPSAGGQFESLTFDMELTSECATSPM

CC(C)(OOC(C)(C)c1ccccc1)c1ccccc1
active: [16] 24.4 µM
not listed: [19]
inactive: all other assays above

N#CC(Br)(Br)C(N)=O
not listed: [19]
inactive: all other assays above

OCCCBr
not listed: [19]
inactive: all other assays above

Clc1ccc(Cl)c(Cl)c1
active: [3] 20 µM | [10] 83.5 µM | [13] 50 µM
not listed: [19]
inactive: all other assays above

CN(C)c1ccccc1
not listed: [19]
inactive: all other assays above

Cn1cc(-c2ccccc2)c(=O)c(-c2cccc(C(F)(F)F)c2)c1
active: [4] 50 µM | [6] 20.9 µM | [10] 9.92 µM | [16] 8.71 µM | [17] 15 µM
not listed: [19]
inactive: all other assays above

CS(=O)(=O)NC(=O)c1cc(Oc2ccc(C(F)(F)F)cc2Cl)ccc1[N+](=O)[O-]
active: [4] 16 µM | [16] 3.32 µM
inactive: all other assays above
